Bioassay records from PubChem.
OTUD3 block: blocks human OTUD3 ubiquitin-rhodamine cleavage | AID 1645858 | Q5T2D3 | 47,000 tested, 0.7% active | inhibition, % at 25 µM | purified OTUD3, Ub-rhodamine fluorescence, 2 h
USP30 block: blocks human USP30 ubiquitin-rhodamine cleavage | Q70CQ3 | purified USP30, Ub-rhodamine cleavage fluorescence | inhibition, % at 25 µM | 47,000 tested, 5.3% active | AID 1645860
USP17 inh: human USP17-like deubiquitinase inhibition | 47,000 tested, 6.5% active | AID 1645855 | purified USP17, Ub-rhodamine cleavage fluorescence, 3 h | inhibition, % at 50 µM
Target sequence (A8MUK1 whole entry, looked up): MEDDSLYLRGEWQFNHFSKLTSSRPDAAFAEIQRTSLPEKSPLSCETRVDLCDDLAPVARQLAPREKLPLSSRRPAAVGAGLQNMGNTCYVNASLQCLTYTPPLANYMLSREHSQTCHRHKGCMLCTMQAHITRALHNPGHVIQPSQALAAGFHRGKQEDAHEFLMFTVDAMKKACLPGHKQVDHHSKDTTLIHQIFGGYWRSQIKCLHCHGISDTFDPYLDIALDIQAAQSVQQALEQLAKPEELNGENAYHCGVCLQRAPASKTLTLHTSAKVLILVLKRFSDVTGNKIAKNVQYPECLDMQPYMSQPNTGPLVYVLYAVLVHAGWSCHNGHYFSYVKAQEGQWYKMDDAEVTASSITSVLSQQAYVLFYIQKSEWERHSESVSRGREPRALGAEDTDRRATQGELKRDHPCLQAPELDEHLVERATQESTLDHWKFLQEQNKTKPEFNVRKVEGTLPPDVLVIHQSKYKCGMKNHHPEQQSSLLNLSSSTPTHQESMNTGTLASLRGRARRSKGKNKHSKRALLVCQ
USP28 block: inhibitors of human USP28 deubiquitinase; purified USP28, Ub-rhodamine cleavage fluorescence, 30 min; AID 1645857; 47,000 tested, 3% active; inhibition, % at 25 µM
* hit, by the source's call; i = inactive; . = not tested or not shown. Compounds with a hit are over-represented: about 12% of the library has one in this group of screens. Cut-off read from the data, not from the text of the source: active = inhibition above about 30%; inactive = the rest.

SMILES	OTUD3 block	USP30 block	USP17 inh	USP28 block
COc1ccc(N2CCN(Cc3nnnn3Cc3ccc4c(c3)OCO4)CC2)cc1	-4.6	52.9*	42.4*	2.8
CCc1cccc(-n2nc(C)c3c2NC(=O)CC3C(=O)c2ccc(C)s2)c1 (centres undefined)	0.1	-0.1	17.5	-4.2
COc1ccc(C)cc1-n1nnnc1SCC(=O)c1cc(C)ccc1C	11.8	32.3*	3.9	22.5
COCC(=O)N1CCC([C@@H]2C[C@H](C(F)(F)F)n3nc(C(C)(C)C)cc3N2)CC1	0.0	.	51.1*	.
Cc1cc(=O)oc2cc(OCC(=O)Nc3cccc(Cl)c3)ccc12	-13.7	-45.8	8.5	-26.0
CCOC(=O)CSc1nnc(-c2cnn(-c3ccccc3)c2N)o1	6.9	20.8	57.6*	15.3
COc1ccc(NC(=O)Cn2cc(C(=O)c3ccc(OC)cc3)c(=O)c3cc4c(cc32)OCCO4)cc1	4.2	10.2	6.2	7.2
Cc1ccc(C2/C(=C(\O)c3ccc(F)cc3)C(=O)C(=O)N2c2nc3ccc(F)cc3s2)cc1 (centres undefined)	-4.4	0.6	.	10.5
Cn1ccc2c(cc(C(=O)NC3CCN(Cc4ccccc4)CC3)n2C)c1=O	2.8	-35.4	-31.3	31.7*
COc1ccc(Cl)cc1NC(=O)C1C2C(=O)N(c3ccc4c(c3)OCO4)C(=O)C2C2c3ccccc3C=CN12 (centres undefined)	-57.1	i	-56.0	-11.3
Cc1c(C)n(C)c2ccc(C(=O)NC3CCN(Cc4ccccc4)CC3)cc12	-8.5	-33.2	0.0	35.2*
COC(=O)c1ccccc1NC(=O)C1CCCN(c2nnc(-n3cccc3)s2)C1 (centres undefined)	27.7	36.4*	.	17.6
NS(=O)(=O)c1ccc(NS(=O)(=O)c2ccc(NC(=O)Nc3ccc(Cl)cc3)cc2)cc1	20.0	48.9*	40.8*	74.7*
COc1ccc([C@@H]2CN(Cc3ccncc3)C[C@H]2c2cc(=O)[nH]c(C)n2)cc1	3.1	-4.3	2.5	0.6
O=C(CCc1nc2sc3c(c2c(=O)[nH]1)CCCCC3)Nc1ccccc1	-28.6	-193.3	24.7	-34.1
CCc1ccc(CN2Cc3ccnn3CC(c3nc(C)no3)C2)o1 (centres undefined)	-2.0	-80.3	-36.5	-13.0
Cc1c(OCc2ccccc2F)ccc2c1OC(C)(C)CC2=O	6.0	28.2	30.7*	11.8
COc1ccc(N2C(=O)[C@@H]3[C@H]4c5ccccc5C=CN4C(C(=O)Nc4ccc5c(c4)OCO5)[C@@H]3C2=O)cc1 (some centres undefined)	-34.6	-164.0	63.7*	-3.8
COc1cccc(/C=C/C(=O)NCc2nnc3c(C(F)(F)F)cc(Cl)cn23)c1	-8.1	-42.0	-13.9	-5.8
O=C1NCc2ccccc2CC12CCN(Cc1cccc3ccccc13)C2 (centres undefined)	7.7	31.6*	10.0	19.9
Clc1ccc(-c2cc3n(c2)CCc2cc4c(cc2-3)OCO4)cc1	0.1	-154.4	29.9	-0.4
O=[N+]([O-])c1cccc(-c2noc(CSc3ccccc3)n2)c1	15.6	23.6	6.0	66.9*
COc1ccc(NC(=O)N(C2=NCCC2)c2ccccc2)cc1	0.6	6.3	11.4	0.7
Cc1cc(C)n2nc(CN(Cc3ccccc3)C(=O)c3ccccc3F)nc2n1	2.7	0.0	0.4	4.9
CCOC(=O)C1CCN(Cc2cc(=O)oc3cc(O)c(O)cc23)CC1	84.5*	52.2*	85.5*	84.8*
SMILES	OTUD3 block	USP30 block	USP17 inh	USP28 block
O=C(NCc1noc(C2CCCCC2)n1)c1ccccc1Cl	4.8	0.0	-1.5	5.1
CCc1cc(C(=O)c2ccc(OC)cc2)c(NC(=O)CCC(=O)O)s1	14.4	30.6*	28.9	7.8
Cc1ccc(S(=O)(=O)NC(C(=O)N=c2sc3ccccc3n2C)C(C)C)cc1 (centres undefined)	-5.0	-22.7	62.8*	14.6
C#CCNC(=O)CC[C@H]1CNC(=O)[C@@H]2[C@@H](CCN2CC2CC2)N1C	1.4	-12.4	-18.2	8.0
Oc1sc(C=Nc2cc(Cl)ccc2Cl)c2ccccc12	-11.0	-57.7	54.2*	-0.2
COc1ccccc1NC(=O)c1cc(-c2ccccn2)nc2ccccc12	9.9	28.2	58.6*	2.9
O=C(c1ccncc1)N1CCCn2nc(-c3ccncc3)cc2C1	-7.6	-16.8	-6.3	-8.0
COc1ccccc1C1CCN(c2ncccc2[N+](=O)[O-])CC1	5.6	10.2	3.4	7.1
COc1ccc(-n2ncc(C(=O)N3CCN(c4cc(C)ccc4C)CC3)c2C2CCNCC2)cc1	19.9	30.5*	-18.3	10.9
COc1ccc(-n2nnc(C(=O)Nc3ccc(F)cc3F)c2C)cc1	-0.9	13.4	27.4	-1.4
